Measured values taken from PubChem BioAssay (NCI).
Compounds without any hit were thinned out: in the full panel of roughly 79,000, 15% have a hit. A number with no mark means an inactive call. Activity calls are given as the source filed them. No stated cut-off is given here; in the data, active means growth inhibition above about 70%; inactive means the rest.

assay: NCI Yeast Anticancer Drug Screen. Data for the mlh1 rad18 strain (AID 175); conditions: S. cerevisiae mlh1 rad18 strain growth inhibition; at 50.0 µM; active compounds read high
Outline: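 Genetically defined yeast (DNA repair-deficient) exposed to compounds; growth inhibition determined relative to vehicle.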

Row | Structure (SMILES) | growth inhibition
1 | C=CCCCCCCCCC(=O)OC1CCCCC1 | 6.15%
2 | O=C(O)C(Cc1ccccc1)c1ccccc1 (stereo not given) | 2.85%
3 | COc1cc(CC2c3cc(OC)c(OC)cc3CC[N+]2(C)C)c(Oc2cc(CC3c4cc(OC)c(OC)cc4CC[N+]3(C)C)ccc2OC)cc1OC (stereo not given) | 28.6%
4 | COC(C)C(NC=O)C(=O)O (stereo not given) | 1.9%
5 | O=C1c2ccccc2C(=Cc2cccnc2)c2ccccc21 | 40.7%
6 | CC1(C)OCCS1 | 13.9%
7 | CC(=O)Oc1nnc(-c2ccccc2)c(-c2ccccc2)n1 | 17.3%
8 | Clc1ccc(C2=NCCO2)cc1 | -26.3%
9 | CCCCCC(=O)N1SC(NC(=O)OC)=Nc2ccccc21 | 83.5% (active)
10 | O=C1CC2(CCC(O)(c3ccc(Cl)cc3)C(C(=O)c3ccc(Cl)cc3)C2)C(=O)c2ccccc2N1 (stereo not given) | -48.6%
11 | CC(C)(C)OC(=O)CC1(C)NC(C(=O)O)C(C)(C)S1 (stereo not given) | 10.8%
12 | CCCCCCC(O)CCCCCC | -12.3%
13 | CCCCCCCCN(CCCCCCCC)CC(O)c1cc(-c2ccccc2)nc2c(-c3ccccc3)cccc12 (stereo not given) | 48.5%
14 | CCOC(=O)OCCOCCOC(=O)OCC | 25.8%
15 | NNC(=O)CSCC(=O)NN | -5.35%
16 | O=C(O)CCSCCCCCCCCCCCCSCCC(=O)O | 25.8%
17 | CC(=O)Cc1ccc2[nH]c(C)cc(=O)c2c1 | 4.55%
18 | O=[N+]([O-])c1cc(S(=O)(=O)O)cc(S(=O)(=O)O)c1O | 18.1%
19 | CN(C)c1nc2ccccc2[nH]1 | -2%
20 | CCOC(=O)C1CCCCC1C(=O)OCC (stereo not given) | -26.9%

Row | Structure (SMILES) | growth inhibition
21 | CCCCCCCCCCCCOc1ccc(C(C)(C)C)cc1 | -11.7%
22 | Nc1nc2c(ncn2C2OC(CO)C3OP(=O)(O)OC32)c(=O)[nH]1 (stereo not given) | -15.8%
23 | COC1CCC(/C(C#N)=C/C2CCC(N(C)C)CC2)CC1 (stereo not given) | 18.6%
24 | CCCCCCC(=O)c1ccc2ccccc2c1O | -2.55%
25 | COc1ccc(C(Cl)=C(c2ccc(OCCN(C)C)cc2)c2ccc(OCCN(C)C)cc2)cc1 | 20.1%
26 | CC1(C)CC(O)=CC(=O)N1 | 4.45%
27 | [O-]/[N+](=C\c1ccccc1)[C@H](COCc1ccccc1)c1ccccc1 | -5.5%
28 | O=C1OC([C@H](O)c2cccnc2)c2ccccc21 (stereo not given in full) | -21.6%
29 | COC(=O)C(=[N+]=[N-])C(=O)c1ccccc1[N+](=O)[O-] | 14.5%
30 | CN1CCC2(CC1)C(=NC1CCCCC1)NC(=O)N2c1ccccc1 | 3.7%
31 | O=C(NCc1cccs1)OC1CC2CCC1C2 (stereo not given) | 20.4%
32 | COC(=O)c1cc(C)ccc1/C=C1\Cc2c(C)cc(C)cc2C1=O | -39.6%
33 | Nc1cc([N+](=O)[O-])ccc1N1C(=O)CCCC1=O | 12.4%
34 | CC(C)(C)NC(NC(C)(C)C)=C(/C=C(/Cl)[N+](=O)[O-])[N+](=O)[O-] | 15.1%
35 | O=C(NCc1ccc([N+](=O)[O-])cc1)c1ccccc1 | 6.7%
36 | CC(C)(C)NC(=O)Oc1ccc2ccccc2c1 | -15.7%
37 | CSc1ccc(NC(=O)Nc2ccccc2C(F)(F)F)cc1 | 27%
38 | O=C(ON=C1c2ccccc2C(Br)C(Br)c2ccccc21)c1cc([N+](=O)[O-])cc([N+](=O)[O-])c1 (stereo not given) | 27.5%
39 | CNc1nc(=S)nc(-c2ccccc2)s1 | -9.6%
40 | CCN(CC)CCOc1ccc(Cc2nc3c([nH]2)c(=O)n(C)c(=O)n3C)cc1 | 11.3%
